The text below walks through data of PubChem BioAssay (NCATS).

Structures are written as SMILES. Records with an inconclusive call do not appear. A number with no mark means an inactive call. Active and inactive are the calls of the source. Calls follow the shape of the dose curve; as a rule, active = well fitted inhibition curve with a large enough effect; inconclusive = small, poorly fitted or top-dose-only effect; inactive = flat fitted curve, though single readings scatter.
Potency is read from the fitted curve at half-maximal effect.

For this test, the system named is CP268. The experiment in a line: qHTS profiling for inhibitors of Plasmodium falciparum proliferation (AID 504749). Also: nearly all actives have a fitted effect of over 60% in size.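 As to activity, negative = inhibition: 0% = DMSO vehicle and full inhibition = artemisinin control.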 To be noted: P. falciparum in erythrocytes, SYBR Green DNA, 72 h; series mostly up to 28.7 µM; activity, negative = inhibition: at the top concentration. The procedure, abridged: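 In a 72 h erythrocytic culture (37 C, humidified, 5% CO2) at 2.5% hematocrit and 0.3% starting parasitemia, compounds were tested; SYBR Green I in detergent lysis buffer stained parasite DNA overnight.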
(In general: In qHTS, concentration-response curves come from the screen itself.)
With `Cc1ccc(C(C)(C)c2ccc(C)cc2)cc1`, the “activity, negative = inhibition” value is -0.26%.
Consider `N[C@H](CC(=O)O)C(=O)O`, for which the “activity, negative = inhibition” value is -1.83%.
On the same count and under the same terms, to `O=C(O)COc1ccc(CCNS(=O)(=O)c2ccccc2)s1` belongs -4.18%; to `O=S(=O)(O)CCCS(=O)(=O)O`, 1.27%.
The same measure, in the same setting: to `COC(=O)c1ccccc1O` belongs -12.1%; to `CC1(O)CCC(C(C)(C)O)CC1` (centres undefined), -0.113%; to `COc1ccc(/C=C/C(=O)O)cc1`, -0.909%.
The same measure, in the same setting: to `CC(=O)Nc1c(I)c(C(=O)O)c(I)c(N(C)C(C)=O)c1I` belongs -2.53%.
Turning to `Nc1ncnc2c1ncn2[C@H]1CC[C@@H](CO)O1`, the “activity, negative = inhibition” value was -2.47%.
Same read-out and setting: to `COC(=O)C(CN)c1c[nH]c2ccc(OC)cc12` (centres undefined) belongs -1.82%; to `CC/C(=C(/CC)c1ccc(OP(=O)(O)O)cc1)c1ccc(OP(=O)(O)O)cc1`, -6.16%.
On to `CN1c2c(nc(N)[nH]c2=O)NCC1CNc1ccc(C(=O)NC(CCC(=O)O)C(=O)O)cc1` (centres undefined), for which the “activity, negative = inhibition” value is -0.186%.
Still for that read-out and setting: the result for `CC(C)(CO)[C@@H](O)C(=O)NCCC(=O)NCCSSCCNC(=O)CCNC(=O)[C@H](O)C(C)(C)CO` reads -1.61%.
As for `CCCC(=O)O`, the “activity, negative = inhibition” value is -4.97%.
For `CCSc1ccc2c(c1)N(CCCN1CCN(C)CC1)c1ccccc1S2`, the “activity, negative = inhibition” value is -1.25% [at 12.8 µM].
Turning to `CC1=CC(=C(c2ccc(N)cc2)c2ccc(N)cc2)C=CC1=N`, the Potency was 6.01 µM (active).
As for `CC1=CC(=O)NS(=O)(=O)O1`, the “activity, negative = inhibition” value was -3%.
On the same count and under the same terms, to `CC1CCCCN1CCCOC(=O)c1ccccc1` (centres undefined) belongs -10.4%; to `COC(=O)CC[C@H](N)C(=O)O`, 1.62%; to `C[C@H](CCC(=O)O)[C@H]1CC[C@H]2[C@@H]3CC[C@@H]4C[C@H](O)CC[C@]4(C)[C@H]3C[C@H](O)[C@]12C`, 2.93%.
In the case of `CO`, the “activity, negative = inhibition” value is 5.46%.
The same measure, in the same setting: to `C=CCN1CCCC1CNC(=O)c1cc(S(N)(=O)=O)cc(OC)c1OC` (centres undefined) belongs -6.21%.
Turning to `CC/C=C\C/C=C\C/C=C\C/C=C\C/C=C\C/C=C\CCC(=O)O`, the “activity, negative = inhibition” value is -1.32%.
Take `COc1cc2c(cc1OC)[C@@H](Cc1cc(OC)c(OC)c(OC)c1)[N+](C)(CCCOC(=O)CC/C=C/CCC(=O)OCCC[N+]1(C)CCc3cc(OC)c(OC)cc3[C@H]1Cc1cc(OC)c(OC)c(OC)c1)CC2` (some centres undefined): the “activity, negative = inhibition” value is 6.74%.
On to `CCCOC(=O)c1ccccc1O`, for which the “activity, negative = inhibition” value was 2.36%.
The same measure, in the same setting: the result for `CC/C=C\C/C=C\C/C=C\CCCCCCCC(=O)O` reads -2.65%.
Same read-out and setting: to `NC(=O)[C@H]1O[C@@H](O)[C@H](O)[C@@H](O)[C@@H]1O` belongs 1.87%.
The same measure, in the same setting: the result for `CCCCCCCCCCCCOCCCN` reads -0.0385%; that for `CC(C)(C)c1ccc2c(S(=O)(=O)O)c(C(C)(C)C)ccc2c1`, 8.03%.
Turning to `COC(=O)CCC[N+](C)(C)C`, the “activity, negative = inhibition” value was -1.34%.
Regarding `CNC(=O)OCc1cccc(COC(=O)NC)n1`, the “activity, negative = inhibition” value is -0.581%.
Still for that read-out and setting: to `O=C(NCCNCC(O)COc1ccc(O)cc1)N1CCOCC1` (centres undefined) belongs 1.57%.
Same read-out and setting: to `OC[C@H]1O[C@@H]2O[C@H]3[C@H](O)[C@@H](O)[C@@H](O[C@H]4[C@H](O)[C@@H](O)[C@@H](O[C@H]5[C@H](O)[C@@H](O)[C@@H](O[C@H]6[C@H](O)[C@@H](O)[C@@H](O[C@H]7[C@H](O)[C@@H](O)[C@@H](O[C@H]1[C@H](O)[C@H]2O)O[C@@H]7CO)O[C@@H]6CO)O[C@@H]5CO)O[C@@H]4CO)O[C@@H]3CO` belongs -14.5%; to `CCCCCCCCCCCCCCCCCCCCCC(=O)Nc1ccn([C@@H]2O[C@H](CO)[C@@H](O)[C@@H]2O)c(=O)n1`, -2.37%.
Same read-out and setting: to `CCCCCCCCCCCCCCCCCC[N+](C)(C)CCC[Si](OC)(OC)OC` belongs -3.71%; to `OB(O)O`, 4.02%; to `CCOc1ccc(NC(=S)Nc2ccc(OCC)cc2)cc1`, 1.03%.
For the molecule `CC(C)c1nc(N(C)S(C)(=O)=O)nc(-c2ccc(F)cc2)c1/C=C/C(O)CC(O)CC(=O)O` (centres undefined), the “activity, negative = inhibition” value is -3.82%.
Same read-out and setting: to `O=C(/C=C/c1cccc(F)c1)NC1CC1` belongs -1.13%.
